{"source": "ChEMBL document CHEMBL1157539", "about": "“Thousands of chemical starting points for antimalarial lead identification” (Nature, 2010)", "assay_type_in_all_cases": "functional", "key": {"[1]": {"system": "Plasmodium falciparum", "test": "GSK_TCMDC: Inhibition of Plasmodium falciparum 3D7 in whole red blood cells, using parasite LDH activity as an index of growth. Test compounds present at 2uM"}, "[2]": {"system": "Plasmodium falciparum", "test": "GSK_TCMDC: Inhibition of Plasmodium falciparum Dd2 in whole red blood cells, using parasite LDH activity as an index of growth. Test compounds present at 2uM"}, "[3]": {"system": "HepG2", "test": "GSK_TCMDC: Percent inhibition of human HepG2 cell line. Test compounds present at 10uM."}}}
{"smiles": "CCN(CC)CCCN(C(=O)Nc1c(Cl)cncc1Cl)c1nc(-c2ccc(F)cc2)cs1", "values": [{"measurement": "Inhibition", "setting": "[1]", "value": 100, "unit": "%"}, {"measurement": "Inhibition", "setting": "[2]", "value": 93, "unit": "%"}, {"measurement": "Inhibition", "setting": "[3]", "value": 37, "unit": "%"}]}
{"smiles": "O=C(Nc1cccc(-c2cccc(-c3nc4cc(C(F)(F)F)ccc4[nH]3)c2)c1)c1cccnc1", "values": [{"measurement": "Inhibition", "setting": "[1]", "value": 100, "unit": "%"}, {"measurement": "Inhibition", "setting": "[2]", "value": 70, "unit": "%"}, {"measurement": "Inhibition", "setting": "[3]", "value": 57, "unit": "%"}]}
{"smiles": "Cc1cccc2nc(-c3ccc(-c4cccc(CN5CCCCC5)c4)s3)[nH]c12.O=C(O)C(F)(F)F", "values": [{"measurement": "Inhibition", "setting": "[1]", "value": 100, "unit": "%"}, {"measurement": "Inhibition", "setting": "[2]", "value": 92, "unit": "%"}, {"measurement": "Inhibition", "setting": "[3]", "value": 11, "unit": "%"}]}
{"smiles": "CC(C)c1sc(N2CCN(C)CC2)nc1C(=O)NCCc1cccc(Cl)c1.O=C(O)C(F)(F)F", "values": [{"measurement": "Inhibition", "setting": "[1]", "value": 91, "unit": "%"}, {"measurement": "Inhibition", "setting": "[2]", "value": 15, "unit": "%"}, {"measurement": "Inhibition", "setting": "[3]", "value": 9, "unit": "%"}]}
{"smiles": "CCCCc1ccc(C(=O)Nc2ccc3nc(N4CCN(C)CC4)cc(C)c3c2)cc1", "values": [{"measurement": "Inhibition", "setting": "[1]", "value": 90, "unit": "%"}, {"measurement": "Inhibition", "setting": "[2]", "value": 21, "unit": "%"}, {"measurement": "Inhibition", "setting": "[3]", "value": 44, "unit": "%"}]}
{"smiles": "COc1ccccc1C1CC(c2ccccc2)=NN1C(=O)c1ccco1", "note": "(stereo not drawn)", "values": [{"measurement": "Inhibition", "setting": "[1]", "value": 97, "unit": "%"}, {"measurement": "Inhibition", "setting": "[2]", "value": 95, "unit": "%"}, {"measurement": "Inhibition", "setting": "[3]", "value": 12, "unit": "%"}]}
{"smiles": "COc1cc(CNCCCCCCNCc2cc(OC)cc3ccccc23)c2ccccc2c1.CS(=O)(=O)O", "values": [{"measurement": "Inhibition", "setting": "[1]", "value": 100, "unit": "%"}, {"measurement": "Inhibition", "setting": "[2]", "value": 94, "unit": "%"}, {"measurement": "Inhibition", "setting": "[3]", "value": 57, "unit": "%"}]}
{"smiles": "COc1ccc(NC(=O)c2ccc(-c3nc(-c4cccc(C(F)(F)F)c4)cs3)cc2)cc1N1CCN(C)CC1", "values": [{"measurement": "Inhibition", "setting": "[1]", "value": 98, "unit": "%"}, {"measurement": "Inhibition", "setting": "[2]", "value": 59, "unit": "%"}, {"measurement": "Inhibition", "setting": "[3]", "value": 29, "unit": "%"}]}
{"smiles": "CCSc1nc2sc3c(c2c(=O)n1-c1ccccc1)CCN(C)C3", "values": [{"measurement": "Inhibition", "setting": "[1]", "value": 83, "unit": "%"}, {"measurement": "Inhibition", "setting": "[2]", "value": 71, "unit": "%"}, {"measurement": "Inhibition", "setting": "[3]", "value": 16, "unit": "%"}]}
{"smiles": "Cc1ccc(NC(=O)c2cccc(CN3CCCN(Cc4cccc(O)c4)CC3)c2)cc1C.O=C(O)C(F)(F)F", "values": [{"measurement": "Inhibition", "setting": "[1]", "value": 95, "unit": "%"}, {"measurement": "Inhibition", "setting": "[2]", "value": 31, "unit": "%"}, {"measurement": "Inhibition", "setting": "[3]", "value": 19, "unit": "%"}]}
{"smiles": "O=C(CC1CCCC1)N(Cc1ccc(-c2ccc(CNC3Cc4ccccc4C3)cc2)cc1)CC1CCCCN1.O=C(O)C(F)(F)F", "note": "(stereo not drawn)", "values": [{"measurement": "Inhibition", "setting": "[1]", "value": 88, "unit": "%"}, {"measurement": "Inhibition", "setting": "[2]", "value": 86, "unit": "%"}, {"measurement": "Inhibition", "setting": "[3]", "value": 41, "unit": "%"}]}
{"smiles": "CCCOc1ccc(C=C(CC(=O)O)c2nc3ccccc3s2)cc1OCC", "values": [{"measurement": "Inhibition", "setting": "[1]", "value": 89, "unit": "%"}, {"measurement": "Inhibition", "setting": "[2]", "value": 84, "unit": "%"}, {"measurement": "Inhibition", "setting": "[3]", "value": 7, "unit": "%"}]}
{"smiles": "CN(CCCNCc1ccc2ccccc2c1)CCCNCc1ccc2ccccc2c1.Cl", "values": [{"measurement": "Inhibition", "setting": "[1]", "value": 100, "unit": "%"}, {"measurement": "Inhibition", "setting": "[2]", "value": 79, "unit": "%"}, {"measurement": "Inhibition", "setting": "[3]", "value": 100, "unit": "%"}]}
{"smiles": "COc1ccc(CNCc2ccc(-c3cccc(-c4nc5cc(C(F)(F)F)ccc5[nH]4)c3)cc2)cc1.O=C(O)C(F)(F)F", "values": [{"measurement": "Inhibition", "setting": "[1]", "value": 100, "unit": "%"}, {"measurement": "Inhibition", "setting": "[2]", "value": 100, "unit": "%"}, {"measurement": "Inhibition", "setting": "[3]", "value": 59, "unit": "%"}]}
{"smiles": "CCC(C)NCCC(c1ccccc1)c1ccccc1O.Cl", "note": "(stereo not drawn)", "values": [{"measurement": "Inhibition", "setting": "[1]", "value": 97, "unit": "%"}, {"measurement": "Inhibition", "setting": "[2]", "value": 74, "unit": "%"}, {"measurement": "Inhibition", "setting": "[3]", "value": 4, "unit": "%"}]}
{"smiles": "CN1CCN(c2ccnc3cc4ccccc4cc23)CC1", "values": [{"measurement": "Inhibition", "setting": "[1]", "value": 93, "unit": "%"}, {"measurement": "Inhibition", "setting": "[2]", "value": 49, "unit": "%"}, {"measurement": "Inhibition", "setting": "[3]", "value": 11, "unit": "%"}]}
{"smiles": "COc1cccc(-c2nc3c(N4CCN(c5ccncc5)CC4)cccc3n2CC2CCCCCN2)n1.O=C(O)C(F)(F)F", "note": "(stereo not drawn)", "values": [{"measurement": "Inhibition", "setting": "[1]", "value": 91, "unit": "%"}, {"measurement": "Inhibition", "setting": "[2]", "value": 31, "unit": "%"}, {"measurement": "Inhibition", "setting": "[3]", "value": 12, "unit": "%"}]}
{"smiles": "Cc1cc2nc(-c3ccc(/C=C/C(=O)NCCc4ccccc4)cc3)[nH]c2cc1C", "values": [{"measurement": "Inhibition", "setting": "[1]", "value": 98, "unit": "%"}, {"measurement": "Inhibition", "setting": "[2]", "value": 13, "unit": "%"}, {"measurement": "Inhibition", "setting": "[3]", "value": 3, "unit": "%"}]}
{"smiles": "CCn1c(Sc2ccc(C#N)c([N+](=O)[O-])c2)nnc1-c1ccc(OC)cc1", "values": [{"measurement": "Inhibition", "setting": "[1]", "value": 98, "unit": "%"}, {"measurement": "Inhibition", "setting": "[2]", "value": 94, "unit": "%"}, {"measurement": "Inhibition", "setting": "[3]", "value": 0, "unit": "%"}]}
{"smiles": "O=C(/C=C/c1ccc(Cl)c(Cl)c1)NCCCCCN1CCC(NC(=O)Nc2ccc(Cl)c(C(F)(F)F)c2)CC1", "values": [{"measurement": "Inhibition", "setting": "[1]", "value": 99, "unit": "%"}, {"measurement": "Inhibition", "setting": "[2]", "value": 19, "unit": "%"}, {"measurement": "Inhibition", "setting": "[3]", "value": 76, "unit": "%"}]}
{"smiles": "CC(Nc1ncc(-c2ccsc2)c(-c2nccs2)n1)c1ccc2c(c1)OCCO2", "note": "(stereo not drawn)", "values": [{"measurement": "Inhibition", "setting": "[1]", "value": 81, "unit": "%"}, {"measurement": "Inhibition", "setting": "[2]", "value": 66, "unit": "%"}, {"measurement": "Inhibition", "setting": "[3]", "value": 14, "unit": "%"}]}
{"smiles": "C=CCc1cccc(CN2CCC(c3cc(O)nc(-c4ccccn4)n3)CC2)c1O", "values": [{"measurement": "Inhibition", "setting": "[1]", "value": 91, "unit": "%"}, {"measurement": "Inhibition", "setting": "[2]", "value": 75, "unit": "%"}, {"measurement": "Inhibition", "setting": "[3]", "value": 46, "unit": "%"}]}
{"smiles": "CCCC(C)Nc1nc(C)cc(N[C@@H](Cc2ccccc2)C(=O)NCc2ccc(C)cc2)n1.O=C(O)C(F)(F)F", "note": "(stereo partly drawn)", "values": [{"measurement": "Inhibition", "setting": "[1]", "value": 100, "unit": "%"}, {"measurement": "Inhibition", "setting": "[2]", "value": 93, "unit": "%"}, {"measurement": "Inhibition", "setting": "[3]", "value": 22, "unit": "%"}]}
{"smiles": "Cc1cc(-c2cccc(CNC3CCN(C)CC3)c2)ccc1S(=O)(=O)NCCc1ccccn1.O=C(O)C(F)(F)F", "values": [{"measurement": "Inhibition", "setting": "[1]", "value": 97, "unit": "%"}, {"measurement": "Inhibition", "setting": "[2]", "value": 72, "unit": "%"}, {"measurement": "Inhibition", "setting": "[3]", "value": 22, "unit": "%"}]}
{"smiles": "Cc1cc(=NN=Cc2cccc(F)c2)c2cccc(C)c2[nH]1", "values": [{"measurement": "Inhibition", "setting": "[1]", "value": 100, "unit": "%"}, {"measurement": "Inhibition", "setting": "[2]", "value": 53, "unit": "%"}, {"measurement": "Inhibition", "setting": "[3]", "value": 14, "unit": "%"}]}
{"smiles": "Cc1cc(C)c(C(=O)Nc2ccc3nc(C)cc(N)c3c2)c(C)c1.Cl", "values": [{"measurement": "Inhibition", "setting": "[1]", "value": 84, "unit": "%"}, {"measurement": "Inhibition", "setting": "[2]", "value": 14, "unit": "%"}, {"measurement": "Inhibition", "setting": "[3]", "value": 12, "unit": "%"}]}
{"smiles": "CCOC(=O)c1ccc(NC(=O)N[C@@H](Cc2ccc(O)cc2)C(=O)NC2CCN(Cc3ccc4c(c3)OCO4)CC2)cc1.O=C(O)C(F)(F)F", "values": [{"measurement": "Inhibition", "setting": "[1]", "value": 86, "unit": "%"}, {"measurement": "Inhibition", "setting": "[2]", "value": 24, "unit": "%"}, {"measurement": "Inhibition", "setting": "[3]", "value": 0, "unit": "%"}]}
{"smiles": "CC(C)CNCc1ccc(-c2ccc(CN(CCCN3CCN(C)CC3)C(=O)CCC3CCCC3)cc2)cc1.O=C(O)C(F)(F)F", "values": [{"measurement": "Inhibition", "setting": "[1]", "value": 96, "unit": "%"}, {"measurement": "Inhibition", "setting": "[2]", "value": 87, "unit": "%"}, {"measurement": "Inhibition", "setting": "[3]", "value": 50, "unit": "%"}]}
{"smiles": "Cl.N=C(N)Nc1ccc(OCCCCCOc2ccc(NC(=N)N)cc2Br)c(Br)c1", "values": [{"measurement": "Inhibition", "setting": "[1]", "value": 92, "unit": "%"}, {"measurement": "Inhibition", "setting": "[2]", "value": 95, "unit": "%"}, {"measurement": "Inhibition", "setting": "[3]", "value": 27, "unit": "%"}]}
{"smiles": "COc1ccc2nccc([C@@H](O)CN3CCC(NC(=O)c4cc5cccnc5[nH]4)CC3)c2c1.Cl", "values": [{"measurement": "Inhibition", "setting": "[1]", "value": 94, "unit": "%"}, {"measurement": "Inhibition", "setting": "[2]", "value": 6, "unit": "%"}, {"measurement": "Inhibition", "setting": "[3]", "value": 0, "unit": "%"}]}
{"smiles": "O=c1cc(NCCCCNCc2cccc(Br)c2)[nH]c2ccccc12", "values": [{"measurement": "Inhibition", "setting": "[1]", "value": 98, "unit": "%"}, {"measurement": "Inhibition", "setting": "[2]", "value": 19, "unit": "%"}, {"measurement": "Inhibition", "setting": "[3]", "value": 0, "unit": "%"}]}
